According to the supplement of paper PMC11732987, “Enantioselective OTUD7B fragment discovery through chemoproteomics screening and high-throughput optimisation” (Communications Chemistry, 2025):

How the values were obtained:
Test in all cases: log2 ratio of Biotin-Ahx-Ub-VS probe labelling (fragment/DMSO); higher = less target engagement (more negative = stronger competition), active = hit call of the paper (q ≤ 0.05, log2 ratio ≤ -1)
Conditions in all cases: compound concentration: 200 uM; treatment time: 3 h
USP19 = biological target: T1, USP19 (UniProt O94966)
T1 sequence (whole entry): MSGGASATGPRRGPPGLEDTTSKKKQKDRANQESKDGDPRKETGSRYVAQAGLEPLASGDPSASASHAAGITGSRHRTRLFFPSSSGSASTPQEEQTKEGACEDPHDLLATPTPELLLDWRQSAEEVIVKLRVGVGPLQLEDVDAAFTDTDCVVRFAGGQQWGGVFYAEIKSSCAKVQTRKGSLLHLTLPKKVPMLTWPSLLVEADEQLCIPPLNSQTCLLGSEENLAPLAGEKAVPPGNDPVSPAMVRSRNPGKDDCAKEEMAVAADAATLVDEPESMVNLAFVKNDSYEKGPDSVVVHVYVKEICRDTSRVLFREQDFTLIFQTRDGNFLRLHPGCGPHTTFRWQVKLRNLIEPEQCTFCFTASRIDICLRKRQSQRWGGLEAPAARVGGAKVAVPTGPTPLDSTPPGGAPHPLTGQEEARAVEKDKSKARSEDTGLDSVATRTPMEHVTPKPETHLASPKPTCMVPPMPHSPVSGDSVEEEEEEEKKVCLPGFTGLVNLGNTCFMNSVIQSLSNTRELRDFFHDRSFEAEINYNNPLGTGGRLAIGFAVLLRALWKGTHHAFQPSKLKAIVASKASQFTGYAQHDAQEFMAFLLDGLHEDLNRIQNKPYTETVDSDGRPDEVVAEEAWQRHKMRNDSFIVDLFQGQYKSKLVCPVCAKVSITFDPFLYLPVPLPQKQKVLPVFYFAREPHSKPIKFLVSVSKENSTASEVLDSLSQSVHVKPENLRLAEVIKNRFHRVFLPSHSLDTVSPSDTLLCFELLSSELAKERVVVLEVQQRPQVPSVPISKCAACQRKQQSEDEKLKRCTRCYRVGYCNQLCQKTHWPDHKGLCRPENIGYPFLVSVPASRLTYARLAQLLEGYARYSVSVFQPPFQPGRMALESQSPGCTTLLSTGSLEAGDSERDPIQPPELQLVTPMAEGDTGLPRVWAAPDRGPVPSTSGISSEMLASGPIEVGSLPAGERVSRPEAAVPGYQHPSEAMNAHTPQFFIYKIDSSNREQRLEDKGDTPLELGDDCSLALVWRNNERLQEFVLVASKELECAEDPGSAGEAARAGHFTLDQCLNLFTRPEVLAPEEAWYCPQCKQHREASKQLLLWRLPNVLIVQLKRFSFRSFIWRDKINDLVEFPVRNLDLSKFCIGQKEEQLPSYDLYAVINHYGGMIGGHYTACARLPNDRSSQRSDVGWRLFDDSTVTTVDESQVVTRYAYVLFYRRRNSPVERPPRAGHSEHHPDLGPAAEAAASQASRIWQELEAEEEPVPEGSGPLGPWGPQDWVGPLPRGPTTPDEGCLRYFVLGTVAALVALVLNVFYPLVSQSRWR
How it was run: (§1)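 Labelled DUBs from HEK293T lysate were NeutrAvidin-enriched, digested with LysC and trypsin, and run by diaPASEF LC-MS/MS. Before that, each 495 µg sample in Tris/CHAPS/IGEPAL buffer with protease inhibitors was treated in triplicate with fragment at 200 µM or vehicle for 3 h, then with Biotin-Ahx-Ub-VS at 0.5 µM final for 1 h. Values are average log2 ratios of fragment over vehicle by unpaired t-test, based on global-median-normalised Spectronaut label-free quantities from proteins with ≥2 unique peptides.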

USP22 = biological target: T2, USP22 (UniProt Q9UPT9)
T2 sequence (whole entry): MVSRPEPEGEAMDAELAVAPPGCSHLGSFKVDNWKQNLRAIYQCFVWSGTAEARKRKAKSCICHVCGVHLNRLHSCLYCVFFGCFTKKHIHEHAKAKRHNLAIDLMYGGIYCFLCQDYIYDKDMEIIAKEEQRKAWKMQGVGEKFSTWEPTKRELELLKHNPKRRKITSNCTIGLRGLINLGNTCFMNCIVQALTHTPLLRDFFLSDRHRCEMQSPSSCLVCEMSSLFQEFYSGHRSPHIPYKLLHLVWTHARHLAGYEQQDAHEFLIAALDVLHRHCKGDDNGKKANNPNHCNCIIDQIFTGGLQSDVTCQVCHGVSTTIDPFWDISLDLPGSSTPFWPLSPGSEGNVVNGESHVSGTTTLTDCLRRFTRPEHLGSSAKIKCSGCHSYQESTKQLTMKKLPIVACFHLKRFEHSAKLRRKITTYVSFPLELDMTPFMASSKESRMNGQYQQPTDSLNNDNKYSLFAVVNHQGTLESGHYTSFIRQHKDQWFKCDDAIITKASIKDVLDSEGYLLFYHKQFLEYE
How it was run: as §1

USP24 = USP24 (UniProt Q9UPU5)
How it was run: as §1

USP25 = biological target: T3, USP25 (UniProt Q9UHP3)
T3 sequence (whole entry): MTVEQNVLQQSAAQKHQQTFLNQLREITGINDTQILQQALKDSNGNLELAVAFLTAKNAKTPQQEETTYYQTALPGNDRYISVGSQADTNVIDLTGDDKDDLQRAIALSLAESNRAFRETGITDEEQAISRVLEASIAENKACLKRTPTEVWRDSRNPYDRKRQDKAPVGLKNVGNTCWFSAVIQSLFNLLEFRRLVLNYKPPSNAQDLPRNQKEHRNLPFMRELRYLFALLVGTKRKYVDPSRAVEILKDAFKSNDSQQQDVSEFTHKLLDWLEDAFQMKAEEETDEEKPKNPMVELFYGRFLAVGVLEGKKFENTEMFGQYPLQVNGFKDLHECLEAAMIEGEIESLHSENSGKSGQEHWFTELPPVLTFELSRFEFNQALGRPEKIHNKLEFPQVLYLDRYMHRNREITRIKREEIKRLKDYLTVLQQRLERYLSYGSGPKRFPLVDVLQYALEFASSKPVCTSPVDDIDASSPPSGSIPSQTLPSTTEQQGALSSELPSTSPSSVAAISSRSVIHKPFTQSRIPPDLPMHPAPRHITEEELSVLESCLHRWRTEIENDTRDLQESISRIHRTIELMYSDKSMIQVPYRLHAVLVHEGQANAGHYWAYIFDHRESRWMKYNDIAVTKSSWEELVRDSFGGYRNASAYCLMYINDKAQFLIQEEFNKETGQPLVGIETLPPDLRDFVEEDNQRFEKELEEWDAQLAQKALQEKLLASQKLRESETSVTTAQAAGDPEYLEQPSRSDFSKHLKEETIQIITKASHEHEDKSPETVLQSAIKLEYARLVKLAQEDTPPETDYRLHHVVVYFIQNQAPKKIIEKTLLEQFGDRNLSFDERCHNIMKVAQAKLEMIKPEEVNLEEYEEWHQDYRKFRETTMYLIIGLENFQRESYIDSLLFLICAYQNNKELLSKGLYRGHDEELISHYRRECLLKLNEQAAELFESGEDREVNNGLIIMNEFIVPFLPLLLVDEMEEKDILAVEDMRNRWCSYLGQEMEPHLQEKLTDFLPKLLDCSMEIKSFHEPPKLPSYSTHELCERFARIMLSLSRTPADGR
How it was run: as §1

USP28 = biological target: T4, USP28 (UniProt Q96RU2)
T4 sequence (whole entry): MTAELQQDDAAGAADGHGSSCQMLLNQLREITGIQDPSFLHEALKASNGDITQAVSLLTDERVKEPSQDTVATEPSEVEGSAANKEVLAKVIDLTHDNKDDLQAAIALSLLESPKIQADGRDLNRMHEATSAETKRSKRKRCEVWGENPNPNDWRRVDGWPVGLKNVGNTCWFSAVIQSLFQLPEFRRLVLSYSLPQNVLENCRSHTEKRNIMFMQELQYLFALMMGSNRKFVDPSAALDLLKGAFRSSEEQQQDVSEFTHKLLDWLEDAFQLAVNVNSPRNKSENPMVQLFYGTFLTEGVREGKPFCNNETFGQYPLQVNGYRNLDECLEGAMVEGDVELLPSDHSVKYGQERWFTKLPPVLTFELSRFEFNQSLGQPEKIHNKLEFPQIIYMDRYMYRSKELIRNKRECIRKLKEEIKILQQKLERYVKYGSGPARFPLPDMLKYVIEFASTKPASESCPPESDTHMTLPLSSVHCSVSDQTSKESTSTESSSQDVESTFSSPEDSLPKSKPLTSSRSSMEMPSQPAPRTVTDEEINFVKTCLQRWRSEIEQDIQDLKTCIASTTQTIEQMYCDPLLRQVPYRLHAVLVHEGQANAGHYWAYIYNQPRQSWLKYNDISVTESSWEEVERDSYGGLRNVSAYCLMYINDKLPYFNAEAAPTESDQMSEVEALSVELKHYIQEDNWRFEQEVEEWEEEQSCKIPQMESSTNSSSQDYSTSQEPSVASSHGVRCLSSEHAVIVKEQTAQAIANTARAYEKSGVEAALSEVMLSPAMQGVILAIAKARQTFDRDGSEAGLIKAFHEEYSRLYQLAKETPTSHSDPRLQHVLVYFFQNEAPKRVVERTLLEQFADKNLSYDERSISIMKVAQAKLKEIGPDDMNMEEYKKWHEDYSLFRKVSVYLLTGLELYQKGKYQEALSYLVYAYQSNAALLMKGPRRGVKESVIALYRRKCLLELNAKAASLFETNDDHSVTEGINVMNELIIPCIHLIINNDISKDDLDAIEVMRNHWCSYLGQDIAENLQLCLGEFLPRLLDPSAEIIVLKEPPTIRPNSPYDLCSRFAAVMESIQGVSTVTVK
How it was run: as §1

Measured: log2 ratio of Biotin-Ahx-Ub-VS probe labelling

USP24, sequence (Q9UPU5 whole entry): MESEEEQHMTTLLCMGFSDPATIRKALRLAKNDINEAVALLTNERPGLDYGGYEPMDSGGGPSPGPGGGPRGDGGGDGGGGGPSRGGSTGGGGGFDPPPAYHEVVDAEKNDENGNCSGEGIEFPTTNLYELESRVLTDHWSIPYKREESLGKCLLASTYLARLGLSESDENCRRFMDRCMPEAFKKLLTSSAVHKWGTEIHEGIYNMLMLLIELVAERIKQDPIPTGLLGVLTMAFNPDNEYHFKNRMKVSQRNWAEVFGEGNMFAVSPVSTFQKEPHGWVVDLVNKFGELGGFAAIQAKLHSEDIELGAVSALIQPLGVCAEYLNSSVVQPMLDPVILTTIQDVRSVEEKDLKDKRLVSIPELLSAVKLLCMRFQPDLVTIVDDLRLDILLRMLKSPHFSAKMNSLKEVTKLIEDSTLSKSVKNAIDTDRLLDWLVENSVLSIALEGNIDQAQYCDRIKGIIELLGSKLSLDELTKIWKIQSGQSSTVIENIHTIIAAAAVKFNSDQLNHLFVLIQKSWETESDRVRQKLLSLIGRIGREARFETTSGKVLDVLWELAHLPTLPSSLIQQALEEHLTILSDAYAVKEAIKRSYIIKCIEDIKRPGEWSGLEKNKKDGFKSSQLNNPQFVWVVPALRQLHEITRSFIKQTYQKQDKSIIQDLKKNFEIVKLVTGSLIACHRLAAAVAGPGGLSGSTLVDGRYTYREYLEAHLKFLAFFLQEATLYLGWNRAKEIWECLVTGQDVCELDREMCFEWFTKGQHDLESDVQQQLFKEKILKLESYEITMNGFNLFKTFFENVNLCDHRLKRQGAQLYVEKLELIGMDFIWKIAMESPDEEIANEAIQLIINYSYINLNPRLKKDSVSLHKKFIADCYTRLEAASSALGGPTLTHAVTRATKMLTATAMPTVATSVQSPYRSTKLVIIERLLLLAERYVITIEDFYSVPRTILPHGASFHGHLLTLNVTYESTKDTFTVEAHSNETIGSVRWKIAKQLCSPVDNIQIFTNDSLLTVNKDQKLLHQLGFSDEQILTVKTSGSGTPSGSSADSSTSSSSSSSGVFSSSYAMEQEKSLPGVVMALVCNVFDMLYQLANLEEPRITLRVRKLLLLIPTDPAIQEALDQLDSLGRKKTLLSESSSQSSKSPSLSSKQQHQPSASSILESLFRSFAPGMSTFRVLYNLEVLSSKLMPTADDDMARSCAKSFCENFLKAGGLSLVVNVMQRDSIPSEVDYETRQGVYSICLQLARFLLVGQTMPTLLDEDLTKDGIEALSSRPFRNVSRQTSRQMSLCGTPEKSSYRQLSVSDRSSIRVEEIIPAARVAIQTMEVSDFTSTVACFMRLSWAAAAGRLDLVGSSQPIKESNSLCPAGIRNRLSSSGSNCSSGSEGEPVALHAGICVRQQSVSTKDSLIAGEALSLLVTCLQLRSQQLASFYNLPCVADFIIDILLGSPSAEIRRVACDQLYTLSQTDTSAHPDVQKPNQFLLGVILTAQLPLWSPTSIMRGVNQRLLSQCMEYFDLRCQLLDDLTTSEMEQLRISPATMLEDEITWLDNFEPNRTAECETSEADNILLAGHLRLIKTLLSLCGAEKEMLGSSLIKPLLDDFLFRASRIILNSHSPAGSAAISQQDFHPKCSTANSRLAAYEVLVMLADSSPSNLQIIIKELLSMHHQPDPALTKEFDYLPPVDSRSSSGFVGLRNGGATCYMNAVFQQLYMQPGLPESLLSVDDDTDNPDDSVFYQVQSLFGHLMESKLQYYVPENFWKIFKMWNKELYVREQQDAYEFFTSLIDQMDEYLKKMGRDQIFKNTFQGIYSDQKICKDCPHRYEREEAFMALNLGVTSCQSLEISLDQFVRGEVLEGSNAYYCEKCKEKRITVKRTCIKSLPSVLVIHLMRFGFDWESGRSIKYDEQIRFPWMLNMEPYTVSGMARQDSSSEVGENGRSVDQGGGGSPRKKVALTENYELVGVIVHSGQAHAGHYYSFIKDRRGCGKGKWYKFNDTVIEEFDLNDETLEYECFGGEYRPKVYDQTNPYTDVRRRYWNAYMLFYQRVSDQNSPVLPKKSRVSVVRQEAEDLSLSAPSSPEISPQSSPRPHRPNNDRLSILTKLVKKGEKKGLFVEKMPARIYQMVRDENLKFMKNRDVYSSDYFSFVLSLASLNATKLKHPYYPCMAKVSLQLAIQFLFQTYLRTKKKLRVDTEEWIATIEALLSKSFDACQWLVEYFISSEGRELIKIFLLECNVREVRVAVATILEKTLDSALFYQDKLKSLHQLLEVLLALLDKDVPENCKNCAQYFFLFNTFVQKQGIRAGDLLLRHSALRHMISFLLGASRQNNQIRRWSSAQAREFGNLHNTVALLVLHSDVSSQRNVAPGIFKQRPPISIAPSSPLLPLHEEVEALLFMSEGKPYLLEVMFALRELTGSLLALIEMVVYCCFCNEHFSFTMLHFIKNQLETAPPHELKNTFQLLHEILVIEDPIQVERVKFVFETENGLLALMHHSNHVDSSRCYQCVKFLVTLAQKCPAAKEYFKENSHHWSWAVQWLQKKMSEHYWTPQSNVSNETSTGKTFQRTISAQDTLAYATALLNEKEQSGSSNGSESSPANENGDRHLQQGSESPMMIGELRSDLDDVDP

O=C(CCl)N1CCC(=C(F)CO)C1
inactive: USP19 -0.052 | USP22 0.192 | USP24 0.183 | USP25 0.0707 | USP28 -0.149
